Sampled rows, rich in hits. Any-hit rate of the full collection: about 14%.
LmPK inh: LmPK (Leishmania mexicana) enzyme inhibition | Q27686 | purified LmPK, Kinase-Glo ATP luminescence, 1 h | Potency, µM (top dose mostly 57.5 µM), actives largely listed as inhibitors | 290,000 compounds, 0.37% hits | AID 1721
Target sequence (Q27686 whole entry, looked up): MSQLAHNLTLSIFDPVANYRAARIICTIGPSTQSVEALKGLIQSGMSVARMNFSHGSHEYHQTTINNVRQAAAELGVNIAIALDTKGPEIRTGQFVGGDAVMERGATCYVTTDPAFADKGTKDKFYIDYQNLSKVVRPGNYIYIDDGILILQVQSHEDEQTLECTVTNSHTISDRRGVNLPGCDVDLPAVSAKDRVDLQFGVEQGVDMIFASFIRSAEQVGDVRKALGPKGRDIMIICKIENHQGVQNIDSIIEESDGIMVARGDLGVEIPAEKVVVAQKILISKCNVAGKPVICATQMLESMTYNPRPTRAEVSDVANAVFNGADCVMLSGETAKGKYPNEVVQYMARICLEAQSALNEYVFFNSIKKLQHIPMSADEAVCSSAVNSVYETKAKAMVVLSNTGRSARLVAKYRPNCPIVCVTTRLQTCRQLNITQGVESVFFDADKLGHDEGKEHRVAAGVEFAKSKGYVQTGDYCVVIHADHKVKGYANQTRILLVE
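In 50 mM imidazole pH 7.2 with 7 mM MgCl2, LmPK (0.1 nM) turned over PEP (0.5 mM) and ADP (0.1 mM) for 1 h at room temperature. Luciferase read-out of ATP.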
Shiga toxin inh: inhibitors of Shiga toxin in Vero cells | Vero cells, Shiga toxin protein synthesis inhibition reporter | inhibition, % at 38.7 µM | 290,000 compounds, 9.2% hits; in the data active = inhibition mostly above about 28%, no sharp cut-off; inactive = mostly below about 43%
NS1 function inh: inhibitors of influenza NS1 protein function | Potency, µM (top dose mostly 46.1 µM) | 270,000 compounds, 0.4% hits | AID 2326; calls by dose curve; note: actives are rising curves; nearly all actives have a fitted effect of over 50% in size
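S. cerevisiae expressing influenza A NS1, grown in glucose, washed, then diluted 1:100 into pH 6.0 -URA galactose medium with 23 nl compound. Growth recovery read as OD600; NS1-free strain serves as control.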
FBPA Giardia inh: Giardia lamblia aldolase inhibition; A8B2U2; purified Giardia FBPA; Potency, µM (titrated, usually from 59.6 µM), hits mostly inhibitors; 290,000 compounds, 0.71% hits; AID 2451; note: nearly all actives have a fitted effect of over 55% in size
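Giardia FBPA (40 nM reagent) was preincubated 10 min at RT with compound (up to 57.5 uM final), then substrate plus GAPDH/TPI/NAD/arsenate coupling system with diaphorase/resazurin was added; resorufin fluorescence (525/598 nm) was read after 20 min.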
Cycloheximide cs: counter-screen hit for Shiga toxin inhibitors, cycloheximide; cell reporter, cycloheximide protein synthesis inhibition counterscreen; max response, %; 300,000 compounds, 12% hits; AID 2314; in the data active = max response mostly above about 13%, no sharp cut-off; inactive = mostly below about 14%; note: read at 38.3 µM for the half of the compounds with a filed dose
NS1 inh valid: influenza NS1 function inhibition validation | AID 492980 | 1,400 tested, under 10 active | influenza NS1 function cell assay, 15-point titration | activity change, negative = inhibition, % at 32.9 µM | shares compounds with NS1 function inh; calls by dose curve
Flu PR8 replic: reduces influenza A/PR/8/34 replication in MDCK cells; AID 504647; shares compounds with NS1 function inh; virus titer (log TCID50), log10 TCID50 at 5 µM; 95 compounds, 30% hits; MDCK infected influenza A/PR/8/34, virus titer TCID50; stronger effect = lower value; call rule not given here
Large screens that a line does not name were inactive (follow-up assays come after a bar, where shown). Unless noted, calls come from the whole dose curve; as a rule, active = well fitted curve in the direction sought with a large enough effect; inconclusive = small, poorly fitted or top-dose-only effect, or another doubt; inactive = no such curve, though single readings can be large; an effect the other way counts as inactive or inconclusive.

O=C(CSc1ccc(-c2nc3ccccc3[nH]2)cn1)Nc1ccc(S(=O)(=O)N2CCCC2)cc1	Shiga toxin inh 33, NS1 function inh 14µM, Cycloheximide cs 40 | NS1 inh valid inactive
Cc1cccc(-n2c(=S)[nH]c3c(oc4ccccc43)c2=O)c1	NS1 function inh inconclusive, Cycloheximide cs 8.7 | NS1 inh valid inactive
CCn1c(COc2cccc3cccnc23)nnc1SC(F)F	none
COc1ccccc1NC(=O)C/C(N)=N/O	NS1 function inh 13µM | NS1 inh valid inactive
O=C(c1cnccn1)N1CCC2(CC1)CN(c1ccncc1)C2	none (no result: LmPK inh, Shiga toxin inh, NS1 function inh, Cycloheximide cs)
Cc1cc(NC(=O)NC2CC(=O)N(c3ccc4c(c3)OCCO4)C2)no1 (centres undefined)	none (no result: NS1 function inh)
O=C(NCc1n[nH]c(=S)n1-c1cccc(C(F)(F)F)c1)c1ccc(S(=O)(=O)N2CCCCC2)cc1	NS1 function inh inconclusive
CCN(CC)C(=O)c1sc2nc(-c3cccs3)cc(-c3ccc(Cl)cc3)c2c1N	NS1 function inh 4.47µM | NS1 inh valid inconclusive
Cn1c(=O)n(-c2ccccc2)c(=O)c2c3c(sc21)COC(C)(C)C3	NS1 function inh 8.9µM | NS1 inh valid inactive
Cc1ccc(C(=O)Nc2ccccc2C(=O)NCc2ccco2)cc1S(=O)(=O)N1CCCCC1	Shiga toxin inh 52, NS1 function inh 10µM, Cycloheximide cs 31 | NS1 inh valid inactive
COc1ccccc1/C=C1\C(=O)NC(=S)N(c2ccccc2)C1=O	none
COCCNC(=O)Cn1nc(-c2ccccc2F)ccc1=O	none
CC(=O)OC1CC[C@]2(C)C(CC(OC(C)=O)[C@]3(C)C2CC[C@@]2(C)C(c4ccoc4)OC(=O)C4O[C@]432)C1(C)C (some centres undefined)	none (no result: LmPK inh, Shiga toxin inh, NS1 function inh, Cycloheximide cs)
Cc1cc2ccc(OC(=O)c3ccc(N=C(N)N)cc3)cc2oc1=O	none (no result: LmPK inh, Shiga toxin inh, FBPA Giardia inh, Cycloheximide cs)
CN1CCN(c2ncc3nc(-c4cc(F)cc(F)c4)c(=O)n(-c4ccccc4)c3n2)CC1	none (no result: LmPK inh, Shiga toxin inh, NS1 function inh, Cycloheximide cs)
CCCOP(=O)(c1ccc(N(C)C)cc1)C(Nc1ccccc1)c1ccc(N(C)C)cc1 (centres undefined)	NS1 function inh 20µM | NS1 inh valid inactive
Cc1ccc(-c2noc(N=O)c2NO)cc1	FBPA Giardia inh inconclusive
O=C(NC1CC2CCCC(C1)N2Cc1ccccc1)c1ccc([N+](=O)[O-])cc1 (centres undefined)	none
O=C(Nc1ccccc1C(=O)O)c1cccc(NS(=O)(=O)c2ccc(Br)cc2)c1	NS1 function inh 7.9µM (no result: Shiga toxin inh) | NS1 inh valid inactive
Cc1cccc(C)c1-n1c(C)cc(/C=N\Nc2ccc([N+](=O)[O-])cn2)c1C	Shiga toxin inh 67, NS1 function inh 13µM, Cycloheximide cs 28 | NS1 inh valid inactive
COc1ccc(CC(=O)NNC(=O)c2ccco2)cc1OC	none
O=C(c1cccc(NS(=O)(=O)c2cccc(F)c2)c1)N1CCCC1	none
COc1cccc(C(=O)NC(C)CCc2ccccc2)c1 (centres undefined)	none
CC1(C)OC(=O)C(=CNCC(O)c2ccccc2)C(=O)O1 (centres undefined)	NS1 function inh 16µM | NS1 inh valid inactive
CN(N=O)c1ccc(O)c(O)c1	NS1 function inh 5µM, FBPA Giardia inh inconclusive (no result: LmPK inh, Shiga toxin inh, Cycloheximide cs) | NS1 inh valid inactive
COP(=O)(OC)c1nc(-c2ccc([N+](=O)[O-])cc2)oc1N1CCCCC1	none
Cc1ccc(C(=O)Nc2ccccc2C(=O)O)cc1S(=O)(=O)Nc1ccccc1	NS1 function inh 16µM | NS1 inh valid inactive
O=C(COC(=O)c1cccs1)Nc1nc(-c2ccccc2)cs1	none
CCOc1ccc2nc(N3CCC(C(=O)NC4CCCCC4)CC3)sc2c1	none
O=C(CN1C(=O)COc2ccccc21)Nc1ccc(N2CCOCC2)cc1	none
CN(C)S(=O)(=O)c1cccc(NC(=O)CSc2nc3ccccc3n2-c2ccccc2)c1	none
CCc1[nH]c(=S)c(C#N)c(-c2ccccc2)c1C(=O)OC	NS1 function inh 10µM, FBPA Giardia inh inconclusive | NS1 inh valid inactive
N#CCC(=O)Nc1sc2c(c1C(N)=O)CCCC2	NS1 function inh 8.9µM, FBPA Giardia inh inconclusive | NS1 inh valid inactive
Cc1cc2oc(=O)cc(CN3CCOCC3)c2cc1Cl	none
COc1cc(/C=C2/C(=O)N(c3ccc(Br)cc3)N=C2C)cc(OC)c1OC	NS1 function inh 11µM | NS1 inh valid inactive
COc1cc(OC)cc(C(=O)N[C@H](C(=O)Nc2nc3c(s2)CCCC3)C(C)C)c1	none
CCOCCCNC(=O)C(NC(=O)CC1NC(=O)NC1=O)c1ccc(Cl)cc1 (centres undefined)	NS1 function inh 0.891µM | NS1 inh valid inactive
COC(=O)c1ccccc1C(=O)N(Cc1cccnc1)CC1CCCN(C2CCCCC2)C1 (centres undefined)	none
COc1ccc2nc(-c3ccc(N)cc3)[nH]c2c1	LmPK inh inconclusive
CCCCC(C(=O)O)C(C)CC(=O)Nc1ccn(-c2ccccc2)n1 (centres undefined)	NS1 function inh 2.8µM | NS1 inh valid inactive
CCCn1c(SCC(=O)NNC(=O)c2ccccc2)nnc1-c1cccnc1	NS1 function inh inconclusive | NS1 inh valid inactive
NC(Cc1c[nH]c2ccccc12)C(=O)NCc1ccccc1 (centres undefined)	NS1 function inh inconclusive | NS1 inh valid inactive
Cc1cc(C)nc(N/N=C/c2ccccc2)n1	none
Cc1ccc(S(=O)(=O)N2CCSC2=Nc2ccccc2)cc1	none
O=C(c1ccc(Br)cc1)N1CCN(Cc2ccccc2)CC1	none (no result: Shiga toxin inh)
Cc1nc2ccccc2c2nc(N)nn12	none

High-throughput results: PubChem, National Center for Advancing Translational Sciences (NCATS)
